Assay results: PubChem BioAssay (EPA / NIEHS)
Calls of active or inactive are those of the source. How the source made its calls: active means hit-call score of the fitted dose curve at least 0.9, where 1 is the maximum; inactive means score below 0.9.

Tests used:
Details in all cases: mRNA level, 48 h; actives raise or lower the signal
[1] = read-out: Cytochrome P450 3A4 (Homo sapiens) (UniProt P08684); assay: LTEA_HepaRG_CYP3A4: Life Technologies and Expression Analysis (LTEA) Assay for CYP3A4 using HepaRG (AID 2283487)
Summary of the method: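 In a human hepatic line (HepaRG), duplicate wells were treated 48 h with up to 100 uM chemical in half-log dilutions. Endpoint: CYP3A4 mRNA induction or loss relative to 0.5% DMSO vehicle, by qRT-PCR.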

[2] = read-out: DNA damage-inducible transcript 3 (DDIT3), DDIT3 (gene 1649); assay: LTEA_HepaRG_DDIT3: Life Technologies and Expression Analysis (LTEA) Assay for DNA damage-inducible transcript 3 (DDIT3) using HepaRG (AID 2283488)
Summary of the method: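 qRT-PCR readout (Fluidigm TaqMan), housekeeping-normalized to ACTB, GAPDH, POLR2A. HepaRG cells, 48 h exposure, 8-point half-log series from 100 uM in 0.5% DMSO, duplicates. Gain or loss of signal fitted against DMSO baseline.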

[3] = read-out: Pro-epidermal growth factor (Homo sapiens) (UniProt P01133); assay: LTEA_HepaRG_EGF: Life Technologies and Expression Analysis (LTEA) Assay for Epidermal growth factor (EGF) using HepaRG (AID 2283489)
Summary of the method: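 EGF expression changes in human HepaRG cells are scored by bidirectional fitting relative to 0.5% DMSO controls. Chemicals are tested at eight half-log concentrations up to 100 uM for 48 h in serum-free induction medium.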

[4] = read-out: Ezrin (EZR), EZR (gene 7430); assay: LTEA_HepaRG_EZR: Life Technologies and Expression Analysis (LTEA) Assay for Ezrin (EZR) using HepaRG (AID 2283491)
Summary of the method: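 Gain or loss of EZR mRNA is scored relative to 0.5% DMSO in human HepaRG cultures treated 48 h with test chemicals in duplicate, eight half-log concentrations from 100 uM.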

[5] = read-out: Cytochrome P450 3A7 (Homo sapiens) (UniProt P24462); assay: LTEA_HepaRG_CYP3A7: Life Technologies and Expression Analysis (LTEA) Assay for CYP3A7 using HepaRG (AID 2283492)
Summary of the method: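 Cells were thawed, plated, cultured 48 h, then treated for a further 48 h with chemicals (eight-point half-log series from 100 uM, 0.5% DMSO). RNA was isolated and CYP3A7 expression quantified by qRT-PCR normalised to ACTB, GAPDH and POLR2A.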

CYP3A5 (gene 1577) = assay: LTEA_HepaRG_CYP3A5: Life Technologies and Expression Analysis (LTEA) Assay for CYP3A5 using HepaRG (AID 2283493)
Summary of the method: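 qRT-PCR read-out: CYP3A5 transcript in HepaRG lysates, housekeeping-normalized (ACTB/GAPDH/POLR2A), fitted bidirectionally against 0.5% DMSO baseline. Exposure 48 h, eight half-log concentrations up to 100 uM, duplicates.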

[6] = read-out: Fatty Acid-Binding Protein 1 (FABP1), FABP1 (gene 2168); assay: LTEA_HepaRG_FABP1: Life Technologies and Expression Analysis (LTEA) Assay for Fatty Acid-Binding Protein 1 (FABP1) using HepaRG (AID 2283494)
Summary of the method: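 Values reflect bidirectional concentration-response fitting of FABP1 mRNA change against 0.5% DMSO controls. Human HepaRG cultures received eight half-log doses (top 100 uM) for 48 h; expression quantified by TaqMan qRT-PCR with housekeeping-gene normalization.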

[7] = read-out: Cytochrome P450 4A22 (Homo sapiens) (UniProt Q5TCH4); assay: LTEA_HepaRG_CYP4A22: Life Technologies and Expression Analysis (LTEA) Assay for Cytochrome P450 4A22 (CYP4A22) using HepaRG (AID 2283495)
Summary of the method: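 Cryopreserved HepaRG cells, plated and cultured 48 h, then switched to serum-free induction medium and treated 48 h (duplicates, up to 100 uM, half-log steps, 0.5% DMSO). Expression change of CYP4A22 was fitted bidirectionally against vehicle.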

[8] = read-out: Cytochrome P450 7A1 (Homo sapiens) (UniProt P22680); assay: LTEA_HepaRG_CYP7A1: Life Technologies and Expression Analysis (LTEA) Assay for Cytochrome P450 7A1 (CYP7A1) using HepaRG (AID 2283496)
Summary of the method: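 Using 0.5% DMSO as vehicle and baseline, chemicals were tested in duplicate over an 8-point range from 100 uM on HepaRG cells for 48 h; qRT-PCR signals were normalised to ACTB, GAPDH and POLR2A.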

[9] = read-out: Glutathione S-Transferase (GSTA2), GSTA2 (gene 2939); assay: LTEA_HepaRG_GSTA2: Life Technologies and Expression Analysis (LTEA) Assay for Glutathione S-Transferase (GSTA2) using HepaRG (AID 2283497)
Summary of the method: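 Oxidative-stress marker GSTA2 is quantified by TaqMan qRT-PCR in HepaRG cultures treated 48 h across an eight-point range to 100 uM. Expression is normalized to endogenous controls and compared with 0.5% DMSO vehicle.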

[10] = read-out: Glutamate-cysteine ligase catalytic (GCLC), GCLC (gene 2729); assay: LTEA_HepaRG_GCLC: Life Technologies and Expression Analysis (LTEA) Assay for Glutamate-cysteine ligase catalytic (GCLC) using HepaRG (AID 2283498)
Summary of the method: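 Oxidative-stress marker GCLC is measured as mRNA change in human HepaRG liver cells after 48 h chemical treatment in 0.5% DMSO, eight concentrations from 100 uM. Activity is fitted bidirectionally against vehicle.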

[11] = read-out: growth arrest and DNA damage 45 (GADD45G), GADD45G (gene 10912); assay: LTEA_HepaRG_GADD45G: Life Technologies and Expression Analysis (LTEA) Assay for growth arrest and DNA damage 45 (GADD45G) using HepaRG (AID 2283499)
Summary of the method: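 Human hepatic HepaRG line treated 48 h with chemicals (eight concentrations, half-log steps from 100 uM); transcript induction or repression of GADD45G scored by qRT-PCR versus DMSO vehicle.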

[12] = read-out: Glutamate-cysteine ligase regulatory (GCLM), GCLM (gene 2730); assay: LTEA_HepaRG_GCLM: Life Technologies and Expression Analysis (LTEA) Assay for Glutamate-cysteine ligase regulatory (GCLM) using HepaRG (AID 2283500)
Summary of the method: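 HepaRG, 48 h dosing, 100 uM top, half-log x8, 0.5% DMSO vehicle. Readout: GCLM mRNA by TaqMan qRT-PCR, housekeeping-normalized (ACTB/GAPDH/POLR2A). Curves fit bidirectionally vs DMSO baseline.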

[13] = read-out: Glutathione S-transferase M3 (GSTM3), GSTM3 (gene 2947); assay: LTEA_HepaRG_GSTM3: Life Technologies and Expression Analysis (LTEA) Assay for Glutathione S-transferase M3 (GSTM3) using HepaRG (AID 2283501)
Summary of the method: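 Changes in GSTM3 expression, an oxidative-stress marker, were scored by bidirectional curve fitting against 0.5% DMSO vehicle. Human HepaRG cultures received chemicals for 48 h in duplicate, highest concentration 100 uM with half-log dilutions.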

[14] = read-out: Heat shock 70 kDa protein 1 (HSPA1A), gene 3303; assay: LTEA_HepaRG_HSPA1A: Life Technologies and Expression Analysis (LTEA) Assay for Heat shock 70 kDa protein 1 (HSPA1A) using HepaRG (AID 2283502)
Summary of the method: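 HepaRG, 48 h exposure, 8-pt half-log CRC from 100 uM in 0.5% DMSO, duplicates. Readout: TaqMan qRT-PCR of HSPA1A mRNA, housekeeping-normalized (ACTB/GAPDH/POLR2A). Bidirectional fit vs 0.5% DMSO baseline.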

[15] = read-out: Hypoxia-inducible factor 1-alpha (Homo sapiens) (UniProt Q16665); assay: LTEA_HepaRG_HIF1A: Life Technologies and Expression Analysis (LTEA) Assay for Hypoxia-inducible factor 1 (HIF1A) Trancription factor using HepaRG (AID 2283503)
Summary of the method: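 Gain- or loss-of-signal HIF1A mRNA changes are fitted against a DMSO baseline. HepaRG cultures receive eight concentrations, highest 100 uM, for 48 h in serum-free induction medium with 0.5% DMSO.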

[16] = read-out: 3-Hydroxy-3-Methylglutaryl-CoA Synthase 2 (HMGCS2), HMGCS2 (gene 3158); assay: LTEA_HepaRG_HMGCS2: Life Technologies and Expression Analysis (LTEA) Assay for 3-Hydroxy-3-Methylglutaryl-CoA Synthase 2 (HMGCS2) using HepaRG (AID 2283504)
Summary of the method: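 Expression of HMGCS2 in human HepaRG liver cells is measured by qRT-PCR 48 h after dosing (highest 100 uM, half-log series, 0.5% DMSO). Values come from bidirectional concentration-response fitting with DMSO as baseline.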

HGF (gene 3082) = assay: LTEA_HepaRG_HGF: Life Technologies and Expression Analysis (LTEA) Assay for Hepatocyte Growth Facto (HGF) using HepaRG (AID 2283505)
Summary of the method: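 Gain or loss of HGF mRNA in human HepaRG liver cells after 48 h chemical exposure; eight concentrations up to 100 uM with 0.5% DMSO vehicle, quantified by TaqMan qRT-PCR.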

[17] = read-out: Insulin Like Growth Factor 1 (IGF1), IGF1 (gene 3479); assay: LTEA_HepaRG_IGF1: Life Technologies and Expression Analysis (LTEA) Assay for Insulin Like Growth Factor 1 (IGF1) using HepaRG (AID 2283506)
Summary of the method: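 qRT-PCR readout of IGF1 mRNA, normalized to three housekeeping genes, after 48 h chemical exposure of HepaRG cells. Concentrations: 8-point half-log series, top 100 uM, 0.5% DMSO vehicle. Gain or loss fitted against DMSO baseline.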

[18] = read-out: Early growth response protein 1 (EGR1) transcription factor, EGR1 (gene 1958); assay: LTEA_HepaRG_EGR1: Life Technologies and Expression Analysis (LTEA) Assay for Early growth response protein 1 (EGR1) transcription factor using HepaRG (AID 2283490)
Summary of the method: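 EGR1 expression change in human HepaRG after 48 h chemical exposure, assessed by housekeeping-normalized qRT-PCR; concentration-response up to 100 uM, fitted in both directions against DMSO controls.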

Sequence of Cytochrome P450 3A7 (Homo sapiens) (P24462 whole entry, looked up): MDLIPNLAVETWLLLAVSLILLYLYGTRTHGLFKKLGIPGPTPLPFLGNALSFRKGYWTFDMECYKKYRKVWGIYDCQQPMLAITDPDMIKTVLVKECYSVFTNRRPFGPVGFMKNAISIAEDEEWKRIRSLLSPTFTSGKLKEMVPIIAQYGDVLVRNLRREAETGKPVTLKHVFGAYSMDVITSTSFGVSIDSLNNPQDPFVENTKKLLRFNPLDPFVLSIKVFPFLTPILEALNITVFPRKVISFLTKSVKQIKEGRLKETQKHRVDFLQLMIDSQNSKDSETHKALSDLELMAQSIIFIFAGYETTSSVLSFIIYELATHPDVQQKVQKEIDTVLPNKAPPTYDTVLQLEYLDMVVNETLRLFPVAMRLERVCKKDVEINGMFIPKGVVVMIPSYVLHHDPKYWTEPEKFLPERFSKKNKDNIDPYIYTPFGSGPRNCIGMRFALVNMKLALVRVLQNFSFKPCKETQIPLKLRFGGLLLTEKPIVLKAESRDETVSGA
Sequence of Cytochrome P450 3A4 (Homo sapiens) (P08684 whole entry, looked up): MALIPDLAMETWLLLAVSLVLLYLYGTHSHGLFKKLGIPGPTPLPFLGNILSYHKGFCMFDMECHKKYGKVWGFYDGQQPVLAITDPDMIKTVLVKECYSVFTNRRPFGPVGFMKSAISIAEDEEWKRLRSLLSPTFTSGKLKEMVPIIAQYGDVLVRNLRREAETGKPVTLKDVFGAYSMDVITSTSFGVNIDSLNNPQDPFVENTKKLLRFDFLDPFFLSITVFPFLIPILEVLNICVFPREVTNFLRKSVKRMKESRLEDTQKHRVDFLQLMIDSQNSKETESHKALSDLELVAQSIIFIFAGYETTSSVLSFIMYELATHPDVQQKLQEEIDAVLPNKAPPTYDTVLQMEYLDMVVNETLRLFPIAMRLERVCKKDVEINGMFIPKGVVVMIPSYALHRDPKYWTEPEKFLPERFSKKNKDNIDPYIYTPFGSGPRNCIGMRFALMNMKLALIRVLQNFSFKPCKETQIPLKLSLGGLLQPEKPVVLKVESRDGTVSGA
Sequence of Hypoxia-inducible factor 1-alpha (Homo sapiens) (Q16665 whole entry, looked up): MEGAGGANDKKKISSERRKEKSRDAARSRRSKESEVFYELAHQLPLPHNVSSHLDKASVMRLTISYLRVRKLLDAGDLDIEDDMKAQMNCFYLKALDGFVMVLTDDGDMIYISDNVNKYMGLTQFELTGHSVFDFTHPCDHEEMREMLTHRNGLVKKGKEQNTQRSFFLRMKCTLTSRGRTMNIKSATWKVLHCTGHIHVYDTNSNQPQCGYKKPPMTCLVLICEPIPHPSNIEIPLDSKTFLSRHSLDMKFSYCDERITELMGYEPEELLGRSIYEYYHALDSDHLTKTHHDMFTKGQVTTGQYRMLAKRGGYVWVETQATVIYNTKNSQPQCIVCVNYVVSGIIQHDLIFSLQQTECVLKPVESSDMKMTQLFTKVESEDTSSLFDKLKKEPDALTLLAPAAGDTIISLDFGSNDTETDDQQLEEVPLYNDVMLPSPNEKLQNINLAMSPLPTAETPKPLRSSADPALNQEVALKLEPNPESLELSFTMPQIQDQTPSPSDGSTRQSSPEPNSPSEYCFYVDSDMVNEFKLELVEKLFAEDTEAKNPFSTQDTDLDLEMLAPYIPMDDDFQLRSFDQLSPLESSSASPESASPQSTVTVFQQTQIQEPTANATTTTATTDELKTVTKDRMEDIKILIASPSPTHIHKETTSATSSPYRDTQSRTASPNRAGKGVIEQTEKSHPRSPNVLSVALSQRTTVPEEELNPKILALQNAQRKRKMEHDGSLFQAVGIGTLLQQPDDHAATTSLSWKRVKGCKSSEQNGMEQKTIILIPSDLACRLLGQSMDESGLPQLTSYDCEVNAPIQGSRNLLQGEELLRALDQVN

S=C1NCCN1
outcome [1]: inactive
outcome [2]: inactive
outcome [3]: inactive
outcome [4]: inactive
outcome [5]: inactive
outcome (CYP3A5 (gene 1577)): inactive
outcome [6]: inactive
outcome [7]: inactive
outcome [8]: inactive
outcome [9]: inactive
outcome [10]: inactive
outcome [11]: inactive
outcome [12]: inactive
outcome [13]: inactive
AC50 [14]: 0.277 µM (active)
outcome [15]: inactive
outcome [16]: inactive
outcome (HGF (gene 3082)): inactive
outcome [17]: inactive

C#CCC1=C(C)C(OC(=O)C2C(C=C(C)C)C2(C)C)CC1=O (stereo unspecified)
outcome [1]: inactive
outcome [2]: inactive
AC50 [3]: 11.1 µM (active)
AC50 [18]: 49.8 µM (active)
outcome [4]: inactive
outcome (CYP3A5 (gene 1577)): inactive
AC50 [6]: 49.8 µM (active)
AC50 [7]: 81.5 µM (active)
outcome [8]: inactive
outcome [9]: inactive
outcome [10]: inactive
outcome [11]: inactive
outcome [12]: inactive
outcome [13]: inactive
outcome [14]: inactive
outcome [15]: inactive
outcome [16]: inactive
outcome (HGF (gene 3082)): inactive
AC50 [17]: 71 µM (active)

CCOP(=S)(OCC)OC(Cl)C(Cl)(Cl)Cl (stereo unspecified)
AC50 [1]: 50 µM (active)
outcome [2]: inactive
outcome [3]: inactive
outcome [18]: inactive
outcome [4]: inactive
outcome (CYP3A5 (gene 1577)): inactive
outcome [6]: inactive
outcome [7]: inactive
outcome [8]: inactive
outcome [9]: inactive
outcome [10]: inactive
outcome [11]: inactive
outcome [12]: inactive
outcome [13]: inactive
outcome [14]: inactive
outcome [15]: inactive
outcome [16]: inactive
outcome (HGF (gene 3082)): inactive
outcome [17]: inactive

CCCOc1nn(C(=O)NS(=O)(=O)c2ccccc2C(=O)OC)c(=O)n1C
outcome [1]: inactive
outcome [2]: inactive
outcome [3]: inactive
outcome [18]: inactive
outcome [4]: inactive
outcome [5]: inactive
outcome (CYP3A5 (gene 1577)): inactive
outcome [6]: inactive
outcome [7]: inactive
outcome [8]: inactive
outcome [9]: inactive
outcome [10]: inactive
outcome [11]: inactive
outcome [12]: inactive
outcome [13]: inactive
outcome [14]: inactive
outcome [15]: inactive
outcome [16]: inactive
outcome (HGF (gene 3082)): inactive
outcome [17]: inactive

CCCCSP(=O)(SCCCC)SCCCC
AC50 [1]: 26.1 µM (active)
AC50 [2]: 76 µM (active)
outcome [3]: inactive
outcome [18]: inactive
outcome [4]: inactive
outcome (CYP3A5 (gene 1577)): inactive
AC50 [6]: 92.5 µM (active)
AC50 [7]: 68.1 µM (active)
AC50 [8]: 50 µM (active)
outcome [9]: inactive
outcome [10]: inactive
outcome [11]: inactive
outcome [12]: inactive
outcome [13]: inactive
outcome [14]: inactive
outcome [15]: inactive
AC50 [16]: 50 µM (active)
outcome (HGF (gene 3082)): inactive
AC50 [17]: 65.7 µM (active)

CC1(C(=O)Nc2ccc(O)c(Cl)c2Cl)CCCCC1
AC50 [1]: 21.4 µM (active)
outcome [2]: inactive
outcome [3]: inactive
outcome [18]: inactive
outcome [4]: inactive
outcome [5]: inactive
outcome (CYP3A5 (gene 1577)): inactive
outcome [6]: inactive
outcome [7]: inactive
outcome [8]: inactive
outcome [9]: inactive
outcome [10]: inactive
outcome [11]: inactive
outcome [12]: inactive
outcome [13]: inactive
outcome [14]: inactive
outcome [15]: inactive
outcome [16]: inactive
outcome (HGF (gene 3082)): inactive
outcome [17]: inactive
